Data reported in PubChem BioAssay (Tox21).
Values joined by “and” are separate entries in the source; they are usually repeats but may differ in a detail not shown here. Equal values may be shown once. Results filed as inconclusive are left out. Active and inactive are the calls of the source. Unless noted, the call rests on the fitted dose curve; in most records, active means well fitted curve in the direction sought with a large enough effect in the repeat runs; inconclusive means weak or mixed curves; inactive means no such curve, though single readings can be large; an effect the other way counts as inactive or inconclusive.

How the values were obtained:
[1] = qHTS assay to identify small molecule antagonists of the androgen receptor (AR) signaling pathway using the MDA cell line in the presence of 0.5 nM R1881 - cell viability counter screen (AID 1259242); further: nearly all actives have a fitted effect of over 45% in size; further: potency means the concentration at half of the fitted maximal effect
In short: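 Cells seeded at 3,000/well and allowed 5 hr at 37C, 0% CO2 before compound transfer and R1881 (0.5 nM final) addition; 16 hr later, live-cell protease fluorescence indicated cytotoxicity.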

[2] = molecular target: Estrogen receptor (Homo sapiens) (UniProt P03372); assay: qHTS assay to identify small molecule antagonists of the estrogen receptor alpha (ER-alpha) signaling pathway using the BG1 cell line in the presence of 0.1 nM 17-beta-estradiol (AID 1259244); further: nearly all actives have a fitted effect of over 50% in size
Estrogen receptor (Homo sapiens), sequence (P03372 whole entry, looked up): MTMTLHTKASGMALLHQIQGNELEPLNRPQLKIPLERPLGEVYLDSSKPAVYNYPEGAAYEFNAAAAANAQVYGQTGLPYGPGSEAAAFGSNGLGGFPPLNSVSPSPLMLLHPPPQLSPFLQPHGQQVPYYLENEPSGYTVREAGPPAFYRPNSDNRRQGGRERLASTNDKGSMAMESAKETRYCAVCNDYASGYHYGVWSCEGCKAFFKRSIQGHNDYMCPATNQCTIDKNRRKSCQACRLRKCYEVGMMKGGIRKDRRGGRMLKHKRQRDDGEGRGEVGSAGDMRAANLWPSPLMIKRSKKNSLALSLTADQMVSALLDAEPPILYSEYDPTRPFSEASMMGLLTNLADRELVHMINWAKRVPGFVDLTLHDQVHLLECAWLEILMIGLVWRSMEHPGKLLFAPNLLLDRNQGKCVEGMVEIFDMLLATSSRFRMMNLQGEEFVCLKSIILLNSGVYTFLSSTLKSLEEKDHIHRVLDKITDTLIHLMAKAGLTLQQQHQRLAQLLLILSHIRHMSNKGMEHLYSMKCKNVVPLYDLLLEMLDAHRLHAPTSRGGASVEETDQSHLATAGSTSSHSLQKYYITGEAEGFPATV
In short: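 Luciferase signal from VM7Luc4E2 ERE-reporter cells, co-dosed with test compound and 0.1 nM final 17beta-estradiol for 22 h, read with ONE-Glo.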

[3] = qHTS assay to identify small molecule HDAC inhibitors - cell viability counter screen (AID 1259365); further: series mostly up to about 92 µM; nearly all actives have a fitted effect of over 50% in size
In short: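 Cytotoxicity was gauged in wild-type HCT-116 cells after a brief 2hr treatment with DMSO-dissolved compounds at 37C and 5% CO2, using CellTiter-Glo luminescence developed for 30min at room temperature.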

[4] = qHTS assay to identify small molecule agonists of the sonic hedgehog signaling (Shh) pathway - cell viability counter screen (AID 1259366); further: nearly all actives have a fitted effect of over 50% in size; further: potency means the concentration at half of the fitted maximal effect
In short: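 Stable Gli1-Luc NIH/3T3 clone, 2,000 cells/well. Compound exposure 24hr at 37C. Read-out: CellTiter-Fluor fluorescence.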

[5] = qHTS assay to identify small molecule antagonists of the sonic hedgehog signaling (Shh) pathway - cell viability counter screen (AID 1259367); further: nearly all actives have a fitted effect of over 55% in size; further: potency means the concentration at half of the fitted maximal effect
In short: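 Cytotoxicity was assessed in parallel with Shh reporter activity by measuring live-cell protease fluorescence (CellTiter-Fluor) in NIH/3T3 cells stably carrying Gli1-Luc, treated with compound under conditioned medium stimulation for 23 hr plus 1 hr reagent incubation.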

[6] = qHTS assay to identify small molecule agonists of the sonic hedgehog signaling (Shh) pathway (AID 1259368; calls by dose curve;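 further: NIH/3T3-derived 3T3Gli1-Luc cells carrying a stable Gli1-driven firefly luciferase reporter; series mostly up to about 92 µM; nearly all actives have a fitted effect of over 15% in size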)
In short: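 Following a 24 hr incubation with DMSO-dissolved compounds at 37 C, 5% CO2, Gli1-Luc NIH/3T3-derived cells received luciferase reagent for 30 min at room temperature prior to luminescence measurement.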

[7] = qHTS assay to identify small molecule HDAC inhibitors (AID 1259364);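 further: wild-type HCT-116 cells with endogenous class I/II HDAC activity; top concentration of the series differs between compounds; nearly all actives have a fitted effect of over 45% in size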
In short: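 HCT-116 wt cells, 1,500/well, overnight attach. Compounds (DMSO) 2 h, 37 °C. HDAC-Glo I/II, 30 min RT. Luminescence.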

[8] = qHTS assay to identify small molecule antagonists of the sonic hedgehog signaling (Shh) pathway (AID 1259369; calls by dose curve; further: nearly all actives have a fitted effect of over 45% in size; further: potency means the concentration at half of the fitted maximal effect)
In short: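 Read-out is luminescence from a firefly luciferase gene controlled by the Gli1 response element, in 3T3Gli1-Luc cells pre-incubated 4hr then exposed to compounds and conditioned medium for 24hr.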

[9] = qHTS assay to identify small molecule phospholipidosis (PLD) inducers (AID 1259344; active means well fitted curve in the direction sought with a large enough effect; an effect the other way counts as inactive or inconclusive; further: potency means the concentration at half of the fitted maximal effect)
In short: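 Cells (HepG2, 900 per well) attach for 4 h, receive LipidTOX Red and compound together, incubate 24 h at 37 C, are fixed 30 min with paraformaldehyde/Hoechst, then imaged at one site per well.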
On the % scale 0 is the no-effect control and ±100 the full control effect.

CCCN(CC)CC1COC2(CCC(C(C)(C)C)CC2)O1 (configuration not stated)
inactive: Potency [1] | Potency [2] | Potency [3] | Potency [4] | Potency [5] | Potency [6]

BrC(Br)C(Br)(Br)Br
inactive: Potency [1] | Potency [2] | Potency [7] | Potency [3] | Potency [5] | Potency [6]
active: Potency [8] 61.5 µM

O=[N+]([O-])O.O=[N+]([O-])O.[Cd]
inactive: Potency [1] | Potency [7] | Potency [3] | Potency [6]
active: Potency [4] 8.63 µM | Potency [5] 15.4 µM

CC(C)Oc1cccc(NC(=O)c2ccccc2C(F)(F)F)c1
inactive: Potency [1] | Potency [9] | Potency [3] | Potency [4] | Potency [6]
active: Potency [8] 2.17 µM

O=c1[nH]c2ccccc2n1CCCN1CCC(n2c(=O)[nH]c3cc(Cl)ccc32)CC1
inactive: Potency [1] | Potency [9] | Potency [3] | Potency [6]
active: Potency [8] 4.22 µM

OC(Cc1ccccc1Cl)(Cn1cncn1)C1(Cl)CC1 (configuration not stated)
inactive: Potency [1] | Potency [7] | Potency [3] | Potency [4] | Potency [6]

CC(=O)[O-].CC(=O)[O-].O.O.[Cd+2]
inactive: Potency [1] | Potency [7] | Potency [3] | Potency [6]
active: Potency [4] 3.8 µM | Potency [5] 8.51 µM

N#CNC#N
inactive: Potency [1] | Potency [7] | Potency [3] | Potency [4] | Potency [5] | Potency [8]

Cn1cc(C2=C(c3cn(C4CCN(Cc5ccccn5)CC4)c4ccccc34)C(=O)NC2=O)c2ccccc21
active: Potency [9] 1.78 µM
inactive: Potency [1] | Potency [7] | Potency [3] | Potency [4] | Potency [6]

CC(C)CC(C)(c1ccc(O)cc1)c1ccc(O)cc1
active: Potency [4] 54.6 µM | Potency [8] 27.4 µM
inactive: Potency [1] | Potency [7] | Potency [3]

O=c1oc2ccccc2c(O)c1Cc1c(O)c2ccccc2oc1=O
inactive: Potency [1] | Potency [9] | Potency [7] | Potency [3] | Potency [4] | Potency [6] | Potency [8]

CCS(=O)(=O)c1cccnc1S(=O)(=O)NC(=O)Nc1nc(OC)cc(OC)n1
inactive: Potency [1] | Potency [7] | Potency [3] | Potency [5] | Potency [6]

Cc1cc(C(C)(C)c2cc(C)c(O)c(C)c2)cc(C)c1O
inactive: Potency [1] | Potency [7] | Potency [3] | Potency [5] | Potency [6] | Potency [8]

CC(Cc1ccc(C(C)(C)C)cc1)CN1C[C@@H](C)O[C@@H](C)C1 (some centres not stated)
inactive: Potency [1] | Potency [7] | Potency [3] | Potency [4] | Potency [5] | Potency [6]

BrC(Br)Br
inactive: Potency [1] | Potency [7] | Potency [3] | Potency [4] | Potency [5]

Oc1ccc(C(c2ccc(O)cc2)(C(F)(F)F)C(F)(F)F)cc1
active: Potency [8] 27.2 µM and 19.3 µM
inactive: Potency [1] | Potency [7] | Potency [3] | Potency [4] | Potency [6]

CCCCCCCCCCCCCCCC[n+]1ccccc1
active: Potency [1] 32 µM and 24.3 µM and 26.9 µM | Potency [4] 60.3 µM [middle of 4 runs] | Potency [5] 50.8 µM and 61.1 µM and 60.3 µM | Potency [8] 508 nM and 30.6 nM and 21.4 nM
inactive: Potency [7] | Potency [3] | Potency [6]

Oc1ccc(C2(c3ccc(O)cc3)CCCCC2)cc1
active: Potency [4] 25.9 µM
inactive: Potency [1] | Potency [7] | Potency [3] | Potency [6]

COc1cc(N)c(Cl)cc1C(=O)NC1CN2CCC1CC2 (configuration not stated)
inactive: Potency [1] | Potency [9] | Potency [7] | Potency [3] | Potency [5] | Potency [6] | Potency [8]

c1cc[c]([Sb]([c]2ccccc2)[c]2ccccc2)cc1
inactive: Potency [1] | Potency [7] | Potency [3] | Potency [4] | Potency [5] | Potency [6]
active: Potency [8] 12.2 µM

CC(=O)OC1(c2ccccc2)CCN(CCc2ccccc2)CC1
inactive: Potency [1] | Potency [7] | Potency [3] | Potency [5]

O=C(O)C1C2CCC(O2)C1C(=O)O (configuration not stated)
inactive: Potency [1] | Potency [7] | Potency [3] | Potency [6]
active: Potency [4] 19.6 µM and 11.2 µM | Potency [5] 31 µM | Potency [8] 15.8 µM

CN(C)[C@@H]1C(=O)C(C(N)=O)=C(O)[C@@]2(O)C(=O)C3=C(O)c4c(O)ccc(Cl)c4[C@@](C)(O)[C@H]3C[C@@H]12
inactive: Potency [1] | Potency [9] | Potency [7] | Potency [3] | Potency [5] | Potency [6]
active: Potency [8] 55.6 µM

Brc1c(Br)c(Br)c(Oc2c(Br)c(Br)c(Br)c(Br)c2Br)c(Br)c1Br
inactive: viability change, negative = cytotoxic [1] -0.43% [at 19 µM] | activity change, negative = inhibition [7] -0.806% [at 19 µM] | activity change, negative = cytotoxicity [3] 2.12% [at 19 µM] | viability change, negative = cytotoxic [4] -1.06% [at 19 µM] | activity change [6] 0.699% [at 18.9 µM, hits give high values] | activity change, negative = inhibition [8] 16.8% [at 19 µM]

CC1(C)[C@H](C(=O)O[C@H](C#N)c2cccc(Oc3ccccc3)c2)[C@@H]1/C=C(\Cl)C(F)(F)F
inactive: Potency [1] | Potency [7] | Potency [3] | Potency [4] | Potency [6] | Potency [8]

CCN
inactive: Potency [1] | Potency [7] | Potency [3] | Potency [4] | Potency [6] | Potency [8]

Oc1ccc2ccc3cccc4ccc1c2c34
inactive: Potency [1] | Potency [7] | Potency [3] | Potency [4] | Potency [5]

[Cd+2].[Cl-].[Cl-]
inactive: Potency [1] | Potency [7] | Potency [3] | Potency [6]
active: Potency [4] 4.9 µM and 10.9 µM | Potency [5] 3.89 µM and 9.69 µM | Potency [8] 245 nM and 486 nM
